Drawing on publication PMC7819943, “Rice protein-binding microarrays: a tool to detect cis-acting elements near promoter regions in rice”, this text covers binding signal for 54 sequences.

Whole data set: some 68,000 sequences, median “fluorescence intensity (a.u.)” near 9,100, cut for the highest 2% near 16,000. What follows is part of a selection rich in the highest values, with near analogues and random picks from the rest.

Chain of OsWRKY34 (Q0JBA9 entry or part of it): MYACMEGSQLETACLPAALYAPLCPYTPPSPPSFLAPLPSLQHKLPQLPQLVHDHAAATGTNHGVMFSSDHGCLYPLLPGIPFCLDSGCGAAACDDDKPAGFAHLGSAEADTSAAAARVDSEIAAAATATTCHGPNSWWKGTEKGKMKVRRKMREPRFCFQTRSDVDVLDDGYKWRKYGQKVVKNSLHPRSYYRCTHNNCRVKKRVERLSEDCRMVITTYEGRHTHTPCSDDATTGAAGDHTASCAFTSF

In the experiment the target is OsWRKY34 (Oryza sativa, UniProt Q0JBA9 1-250). In words: protein-binding microarray (RPBM); PBS, 2% BSA, 51.3 ng/ul salmon testes DNA, 50 uM zinc acetate, 200 nM TF, 25 C, 1 h; high values mean tight binding. The note with it: protein: recombinant; tags: N-terminal polyhistidine and DsRed monomer fusion (pET32a); label: CyDye5-dUTP incorporated in the synthesized complementary strand; 3' TTTTT single-stranded linker to array surface; dsDNA, one strand shown. Put shortly:
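Polyhistidine-tagged DsRed fusions of transcription factors, joined at the N-terminus, were expressed in E. coli BL21-CodonPlus and isolated on Ni–NTA. They were incubated at 200 nM for 1 h at 25 °C on a custom Agilent array, double-stranded and BSA-blocked, in PBS with 2% BSA, salmon testes DNA and 50 µM zinc acetate. The binding signal is per-feature fluorescence intensity (arbitrary units) read on an Axon 4000B scanner after washing.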
Consider “TCACACGTTTCATTGACGTTTCCTAGCATCCGACCTCTCTCGGAGTCACCTAGTGCAG”, for which the binding signal was 9620 fluorescence intensity (a.u.).
Take “GGACCTACTTTCGCGATTTTCCCCGGTTGGCCACTACTTTCGGAGTCACCTAGTGCAG”: the binding signal was 18800 fluorescence intensity (a.u.).
Turning to “ACACTCTATTAAGAGGATCCGTTTCATTTTTTGTTCCATCCGGAGTCACCTAGTGCAG”, the binding signal is 8760 fluorescence intensity (a.u.).
The figure for “TTTTGACGACCCTAGCAATATTGCTATACACTCTTCATTCCGGAGTCACCTAGTGCAG” is 10700 fluorescence intensity (a.u.); for “ACGGTGGCGGGGATGTGGAGGGAGGTGCAGGGGTGCGGGGCGGAGTCACCTAGTGCAG” it is 22600 fluorescence intensity (a.u.).
Next, “GTTGACCGTTGACCTTTTTGTGGGTCAACTCAATCAAGACCGGAGTCACCTAGTGCAG”: 16600 fluorescence intensity (a.u.); “TTTTTCCCTGAAGCTCCTGTGTGTCATCTCTCTTTTTCTTCGGAGTCACCTAGTGCAG”: 11100 fluorescence intensity (a.u.); “TTTGTCAATTGATGTATACATATGTGCTTTGTGTTCCTACCGGAGTCACCTAGTGCAG”: 11100 fluorescence intensity (a.u.).
The figure for “TACCGATGGGGCTCTTATACTCCAACTCTTGCCCTGTTTACGGAGTCACCTAGTGCAG” is 9020 fluorescence intensity (a.u.); for “ATATTTCCTGTTTGCTCTGTGTTTTCTTCCACCTTCCATTCGGAGTCACCTAGTGCAG” it is 9830 fluorescence intensity (a.u.).
For “CACTAATTTTGCCTTTGTGCCTTTTACTATTGCGCATCACCGGAGTCACCTAGTGCAG”, the binding signal is 10200 fluorescence intensity (a.u.).
The figure for “ACCACCCTACCTAGCTTAGAATATTTACCATGCATTCTCTCGGAGTCACCTAGTGCAG” is 11100 fluorescence intensity (a.u.); for “TCGTTATACCTGGTTTTTTTGGTTGAGGGATGTTATTCGACGGAGTCACCTAGTGCAG” it is 12500 fluorescence intensity (a.u.).
As to “CGATGAGGAGGAGGAGGGGCAACAGTGTTAGGGTGGATTTCGGAGTCACCTAGTGCAG”, the binding signal is 12100 fluorescence intensity (a.u.).
The figure for “ATCTTGGGAAGGCCGTTACTCACTCTAGACTTTACTCCTCCGGAGTCACCTAGTGCAG” is 8270 fluorescence intensity (a.u.); for “CGTGTCGCACCACATCCAGCGTCCCACGGCCTACCACCGCCGGAGTCACCTAGTGCAG” it is 8700 fluorescence intensity (a.u.); for “GTTTACTCCAAGATTCACATTTGACTTTCTTATGCCATAGCGGAGTCACCTAGTGCAG” it is 9170 fluorescence intensity (a.u.).
Next, “TCCGTCCCTAAATATTTGACGCCGTTGACTTTTTAACACACGGAGTCACCTAGTGCAG”: 35700 fluorescence intensity (a.u.); “TATGCCTATCTGAATTGGTTACTGTTCGTTTTTCCACTTACGGAGTCACCTAGTGCAG”: 10800 fluorescence intensity (a.u.); “GGCCATAGCGTGTATTGTTGTGTTTGTGTGTAAAATTTTTCGGAGTCACCTAGTGCAG”: 11300 fluorescence intensity (a.u.).
The figure for “GTAAGTGTGTGTTCAGTGATGGCTATCGGTGGGTGGGTGGCGGAGTCACCTAGTGCAG” is 16600 fluorescence intensity (a.u.); for “CGCTGCTTCTGATCATCTCCCGTTCTTGCATTCTTCTTCTCGGAGTCACCTAGTGCAG” it is 19400 fluorescence intensity (a.u.); for “ACTCCTCTTCTCTTCATTTTCTTCTTCCCCTGTGCTTCTCCGGAGTCACCTAGTGCAG” it is 10900 fluorescence intensity (a.u.).
In the case of “AGCCACCTTGTCGTTTTCCGCTCCTCACCTGCTCAACTTCCGGAGTCACCTAGTGCAG”, the binding signal was 9800 fluorescence intensity (a.u.).
Next, “GGGTGGGGTGGGCCTGGGCTGATGCATGTTTGGCGCTTAGCGGAGTCACCTAGTGCAG”: 21200 fluorescence intensity (a.u.).
Next, “GTCCGCTTCCATTGGGAGCGCGGCTACTGGCTGGGTTTACCGGAGTCACCTAGTGCAG”: 8770 fluorescence intensity (a.u.).
The figure for “TATTTCGATTTGATGGCTTCCTGTTGCTTTTCCTGTTAATCGGAGTCACCTAGTGCAG” is 14000 fluorescence intensity (a.u.).
Regarding “AGGCAACACATACAATGTATCACCTCTAACACACAAATACCGGAGTCACCTAGTGCAG”, the binding signal is 8410 fluorescence intensity (a.u.).
Next, “TCAAAACGGCCCACTCGCCGCCCGCCACGTGTCCGACCCGCGGAGTCACCTAGTGCAG”: 8920 fluorescence intensity (a.u.).
Next, “CACCTGACCCATTCTTGCTTACCTTATATTTAGCATACTCCGGAGTCACCTAGTGCAG”: 8160 fluorescence intensity (a.u.); “TCCACGTTCACTTATCAGCCCCAACGTCTTAGCTTCCGATCGGAGTCACCTAGTGCAG”: 9260 fluorescence intensity (a.u.).
The figure for “CTTACTTGGTCACTCCCTTTTTGTTATCTGATTTAGACGTCGGAGTCACCTAGTGCAG” is 8230 fluorescence intensity (a.u.); for “ATACTTAATTAATCATTCGCTAATGGACCACTCTGTTTTCCGGAGTCACCTAGTGCAG” it is 8430 fluorescence intensity (a.u.); for “CTGATCTTAACTCCGTGTTTTTCCGCGTTCTCTTTCGTTCCGGAGTCACCTAGTGCAG” it is 19600 fluorescence intensity (a.u.).
For the sequence “TGTCCGGTATTTTAAGTTTAGGGTGAGTAATATCTGGTTTCGGAGTCACCTAGTGCAG”, the binding signal is 10600 fluorescence intensity (a.u.).
With “AATCTACACTAATTCTTCTGGTCTACACATTAAGTTATGACGGAGTCACCTAGTGCAG”, the binding signal is 8670 fluorescence intensity (a.u.).
For the sequence “TTATGAGGGTAAGTTTGTATTTGTCATATTTGGGTTGCTACGGAGTCACCTAGTGCAG”, the binding signal is 8110 fluorescence intensity (a.u.).
The figure for “AGTTAAAACCGCTACTCCACTCCTCCCATTGCATAATTTTCGGAGTCACCTAGTGCAG” is 9400 fluorescence intensity (a.u.); for “CAAACGTACTCCTACTCTCCAAGCAGCCTATATAAACCACCGGAGTCACCTAGTGCAG” it is 8590 fluorescence intensity (a.u.); for “CGCCGCCGCTCCAGCTCCAGCCGCCCGTGCTCCCTCGCGGCGGAGTCACCTAGTGCAG” it is 8200 fluorescence intensity (a.u.).
Next, “ACAGCCGCGTCGCCGCTTGTCCGCCTGCGCTCGTTCTCGCCGGAGTCACCTAGTGCAG”: 9640 fluorescence intensity (a.u.); “CTGTGCGGGAGGTGGAGATGGAGATGGTGGGTGGATCGGACGGAGTCACCTAGTGCAG”: 8630 fluorescence intensity (a.u.); “AATGTATGACGCAGTTGACTTTGTGACAAACGTTTGACCTCGGAGTCACCTAGTGCAG”: 12300 fluorescence intensity (a.u.).
The figure for “GTTGACGGGGTTTGTGAGGTGTGGCGGTGACTTGGAAAGACGGAGTCACCTAGTGCAG” is 10100 fluorescence intensity (a.u.); for “GAGGCGGGTGGGCGAGCTCCGGCGGCGGCGGGGTGGCCTTCGGAGTCACCTAGTGCAG” it is 15800 fluorescence intensity (a.u.).
In the case of “CGTGAGGAATGGGATTTTTATTTTGCTGGTTACTGTTTGACGGAGTCACCTAGTGCAG”, the binding signal was 10000 fluorescence intensity (a.u.).
Next, “TGTTTGACGCCGTTGACTTTTTAGCACATGTTTGACCGTTCGGAGTCACCTAGTGCAG”: 43600 fluorescence intensity (a.u.); “TAGCTATTGCTCGCTGGCCTACCATTAATTAGTATACTGTCGGAGTCACCTAGTGCAG”: 8800 fluorescence intensity (a.u.); “CGGAGAAGTCCGGGCAGGCAAGGGGATGGGGATGGGGATGCGGAGTCACCTAGTGCAG”: 12400 fluorescence intensity (a.u.).
As to “ACCATCTTATTTAACGTAAAATATTTAATTTTCATTTTTACGGAGTCACCTAGTGCAG”, the binding signal is 8480 fluorescence intensity (a.u.).
For the sequence “TTAACTTTTACTCTAATTTATTCTCCTGTACCTTTTTATACGGAGTCACCTAGTGCAG”, the binding signal was 8250 fluorescence intensity (a.u.).
Next, “GTGGGAGAGGCCGGCCGAGGGGAGGAGAGGGGAGGGGTGCCGGAGTCACCTAGTGCAG”: 10700 fluorescence intensity (a.u.); “CCTCTCCTAGGTTAAGTTTTTTTGGGGCGAAGGGAGTATTCGGAGTCACCTAGTGCAG”: 8120 fluorescence intensity (a.u.).
Next, “CATTTTTCTAATTACAAAGTCCATTTCTTTTTATGTTTTCCGGAGTCACCTAGTGCAG”: 8830 fluorescence intensity (a.u.).
